SMILES strings stand for the structures. Where “and” joins values, the source holds several entries; their conditions need not be identical. Equal values may be shown once. Inconclusive results are not listed. Calls of active or inactive are those of the source. Unless noted, the rule behind the calls is not given here.

A short description of test [1]: viability loss in pontine glioma line – cell-based, SU-DIPG-XIII, MIPE4.0, CellTiter-Glo, qHTS, dose response (AID 1347061; cut-off not given, nearly all actives have AC50 up to about 37 µM;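 note: cells exposed to compound for 48 hours before readout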). Conditions: CellTiter-Glo ATP luminescence.
Test [2] is described as follows: viability loss in pontine glioma line – cell-based, JHH-DIPG-1, MIPE4.0, CellTiter-Glo, qHTS, dose response (AID 1347062; cut-off not given, nearly all actives have AC50 up to about 27 µM). Conditions: JHH-DIPG-1 viability, CellTiter-Glo ATP luminescence.
Test [3] in a line: viability loss in pontine glioma line – cell-based, SU-DIPG-IV, MIPE4.0, CellTiter-Glo, qHTS, dose response (AID 1347063; cut-off not given, nearly all actives have AC50 up to about 30 µM;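 note: compound exposure lasted 48 hours before the viability readout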). Conditions: CellTiter-Glo ATP luminescence. (In general: Cellular ATP, detected with luciferase, serves as a proxy for viable cell number.)
The nature of test [4]: growth inhibition of DIPG cells – cell-based, MIPE4.0 library, CellTiter-Glo luminescence, qHTS (AID 1347066; cut-off not given, nearly all actives have AC50 up to about 30 µM;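 note: cells exposed to compound for 48 hours before readout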). Conditions: SU-DIPG-VI viability, CellTiter-Glo ATP luminescence.
A short description of test [5]: compounds altering Cy5-DNA-NS3h complex signal – biochemical, LOPAC1280, artefact control for HCV NS3 helicase inhibitor project (AID 687037). Conditions: Cy5-DNA-NS3h complex fluorescence interference counterscreen.
For test [6], the target named is ATP-dependent translocase ABCB1 (Homo sapiens) (UniProt P08183). Kind of test: P-glycoprotein substrate transport blockade – cell-based (AID 377; in the data active = fluorescence slope change above about 50%). Conditions: MDR1-expressing cells, fluorescent substrate accumulation slope; stronger effect = higher value; concentration not given here.
Sequence of ATP-dependent translocase ABCB1 (Homo sapiens) (P08183 whole entry, looked up): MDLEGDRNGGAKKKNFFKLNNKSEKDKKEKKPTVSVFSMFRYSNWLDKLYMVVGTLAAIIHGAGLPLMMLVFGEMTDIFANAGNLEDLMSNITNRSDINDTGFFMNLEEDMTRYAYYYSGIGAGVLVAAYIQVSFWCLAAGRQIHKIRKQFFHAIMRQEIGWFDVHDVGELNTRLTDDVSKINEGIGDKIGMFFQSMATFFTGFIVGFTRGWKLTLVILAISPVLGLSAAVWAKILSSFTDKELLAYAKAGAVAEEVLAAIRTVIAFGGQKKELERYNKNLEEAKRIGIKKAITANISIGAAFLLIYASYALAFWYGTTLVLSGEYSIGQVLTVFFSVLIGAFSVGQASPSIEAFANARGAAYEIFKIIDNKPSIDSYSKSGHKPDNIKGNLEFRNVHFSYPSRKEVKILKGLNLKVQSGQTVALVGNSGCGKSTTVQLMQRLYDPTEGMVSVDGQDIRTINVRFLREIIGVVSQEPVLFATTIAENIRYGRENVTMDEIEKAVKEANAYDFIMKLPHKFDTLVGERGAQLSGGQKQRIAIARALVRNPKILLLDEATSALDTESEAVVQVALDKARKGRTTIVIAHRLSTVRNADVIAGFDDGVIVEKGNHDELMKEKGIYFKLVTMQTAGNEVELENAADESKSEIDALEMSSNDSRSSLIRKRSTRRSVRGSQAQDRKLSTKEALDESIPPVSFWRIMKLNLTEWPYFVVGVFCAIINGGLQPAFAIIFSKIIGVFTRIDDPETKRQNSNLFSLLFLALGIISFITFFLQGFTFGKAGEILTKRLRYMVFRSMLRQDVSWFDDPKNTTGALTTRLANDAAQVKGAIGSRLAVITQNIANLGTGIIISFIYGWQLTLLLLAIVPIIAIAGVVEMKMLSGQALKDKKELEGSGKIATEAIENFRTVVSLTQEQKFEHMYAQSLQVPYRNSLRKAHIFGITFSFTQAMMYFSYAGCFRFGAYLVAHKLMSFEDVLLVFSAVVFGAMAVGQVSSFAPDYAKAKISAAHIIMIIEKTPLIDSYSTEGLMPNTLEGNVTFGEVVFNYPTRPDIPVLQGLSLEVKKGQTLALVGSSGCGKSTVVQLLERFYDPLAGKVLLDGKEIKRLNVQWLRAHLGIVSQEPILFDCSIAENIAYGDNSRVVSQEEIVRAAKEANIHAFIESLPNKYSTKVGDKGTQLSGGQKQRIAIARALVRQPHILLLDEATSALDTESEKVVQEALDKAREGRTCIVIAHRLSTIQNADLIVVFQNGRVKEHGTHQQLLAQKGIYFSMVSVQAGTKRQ
The nature of test [7]: compounds altering viability of human ES cells (AID 493140).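 Note: cells exposed to compounds for four days before counting.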 As to conditions: human embryonic stem cell survival screen; stronger effect = higher value.
The nature of test [8]: growth inhibition, single agent or in combination, cell-based, chromothripsis tumors, cisplatin or BGB combos (AID 1671449; in the data active = inhibition above about 80%;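 note: cells exposed for 96 hours; 0% = vehicle DMSO and 100% = killing by high DMSO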). As to conditions: LFS_MB_P medulloblastoma cells.
Test [9] is described as follows: growth inhibition, single agent and combos, cell-based, chromothripsis tumors, cisplatin or BGB combos (AID 1671450; in the data active = inhibition above about 80%;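 note: cells exposed to compound for four days; 0% = vehicle DMSO and 100% = cell killing by high DMSO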). As to conditions: HDN33 neuroblastoma cells, stronger effect = higher value.
A short description of test [10]: growth inhibition, single agents and combos, ICB984, cell-based, cisplatin or BGB combos, synergistic combos for chromothripsis tumors (AID 1671451).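 Note: cells exposed for 96 hours before readout; 0% = vehicle DMSO and 100% = killing by high DMSO.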 Conditions: ICB984 medulloblastoma cells, drug combinations, stronger effect = higher value.
A short description of test [11]: growth inhibition, single agents and combos, HTB85, cell-based, BGB or cisplatin IC20 combos, synergistic combos for chromothripsis tumors (AID 1671453; in the data active = inhibition above about 80%;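 note: cells exposed for 96 hours before readout; 0% = vehicle DMSO and 100% = high DMSO killing control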). Conditions: HTB85 osteosarcoma cells, drug combinations, stronger effect = higher value.
Test [12] is described as follows: growth inhibition, MDA-MB-436, cell-based, BGB or cisplatin combos, synergistic combos for chromothripsis tumors (AID 1671458).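 Note: cells exposed for 96 hours; 0% = vehicle DMSO and 100% = killing by high DMSO.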 Conditions: MDA-MB-436 breast carcinoma growth inhibition, drug combinations, stronger effect = higher value.
Test [13] in a line: BT084 cell growth, single and combined drugs, ICGC_MB145, cisplatin and BGB IC40 combos (AID 1671461; in the data active = inhibition above about 80%;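 note: cells exposed to drugs for 96 hours; 0% = vehicle DMSO and 100% = high DMSO full killing control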). As to conditions: BT084 medulloblastoma cells, drug combinations, stronger effect = higher value.
Test [14] can be described thus: RCMB18 cell growth, single agent and combined, cisplatin and BGB IC40 combos (AID 1671462; in the data active = inhibition above about 80%;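 note: cells exposed to compound for four days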). As to conditions: RCMB18 medulloblastoma cells, stronger effect = higher value.
The nature of test [15]: CRL1545 cell growth, single agent and combined, cisplatin and BGB IC20 combos (AID 1671464; in the data active = inhibition above about 80%;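 note: cells exposed to compound for 96 hours before readout; 0% = vehicle DMSO and 100% = high DMSO killing control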). Conditions: CRL1545 osteosarcoma cells, stronger effect = higher value.
[16] abbreviates: measured here: with BGB IC20 combination, at 0.5 µM.
Setting [17] is: measured here: with cisplatin IC20 combination, at 0.5 µM.

`OCC(O)C(O)C(O)CO` (stereo not drawn): the outcome in test [1], in test [2], in [3] and in test [4] was inactive.
Regarding `NCCCCC(=O)O`, the fluorescence ratio (interference) in test [5] was 0.9 (inactive).
As for `N[C@@H](Cc1cc(I)c(Oc2ccc(O)c(I)c2)c(I)c1)C(=O)O`, the fluorescence slope change in [6] was 18.7% (inactive). For the same compound, the survival in [7] was 4.58 (inactive).
Take `NC(N)=NC(=O)c1nc(Cl)c(N2CCCCCC2)nc1N`: the fluorescence ratio (interference) in test [5] was 0.9 (inactive).
As for `NCCSSCCN`, the fluorescence ratio (interference) in [5] is 1 (inactive).
For `CN1CCc2cccc3c2C1Cc1ccc(O)c(O)c1-3` (stereo not drawn), the fluorescence ratio (interference) in test [5] was 1 (inactive).
What is called inhibition is the change of the read-out against control, counted positive when it falls. Take `COc1c2ccoc2cc2oc(=O)ccc12`: the inhibition is -22.9% (inactive) in [8] (at 0.5 µM, stronger effect = higher value); -15% in test [8] (measured here: combination with BGB IC20, at 0.005 µM); -30% in test [8] (measured here: combination with BGB IC40, at 0.005 µM); 3.17% in [8] (measured here: combination with BGB IC40, at 0.05 µM); -36.3% in [8] (measured here: combination with cisplatin, at 0.5 µM, stronger effect = higher value); -26.9% in test [8] (measured here: combination with cisplatin, at 5 µM, stronger effect = higher value). The inhibition in test [9] (BGB combo, at 5 µM) is -4.43%; in test [9] (at 0.5 µM), -1.51% (inactive); in test [9] (cisplatin combo, at 5 µM) it was -17.2%; in test [9] (setting [16]), 5%; in [9] (setting [17]) it was 1.07%; in [9] (single agent, at 5 µM) it was -13.4%. Besides, the inhibition in [10] (BGB IC20 combo, at 0.005 µM) is -7.99%; in [10] (BGB IC40 combo, at 0.005 µM), -11.7%; in test [10] (BGB IC40 combo, at 0.05 µM) it was -24.6%; in test [10] (at 0.5 µM), -24.1% (inactive); in test [10] (cisplatin combo, at 0.05 µM) it was -24.6%; in [10] (cisplatin combo, at 0.5 µM), -26.9%. For the same compound, the inhibition was -4.96% in test [10] (cisplatin combo, at 5 µM); -16.8% in [10] (measured here: 5 uM single agent, at 5 µM); -23.4% (inactive) in test [11] (at 0.5 µM); -60.7% in test [11] (measured here: with BGB IC20, at 0.5 µM); -19.3% in test [11] (measured here: with BGB IC20, at 5 µM); -7.94% in test [11] (measured here: with cisplatin IC20, at 0.5 µM). Moreover, the inhibition was 10.7% in test [11] (measured here: with cisplatin IC20, at 5 µM); -6.82% in test [11] (single agent, at 5 µM); -22.2% (inactive) in [12] (at 0.5 µM); -22.9% in [12] (measured here: BGB combination, at 0.5 µM); -18.9% in test [12] (measured here: BGB combination, at 5 µM); -40% in test [12] (measured here: cisplatin combination, at 0.5 µM). The inhibition is -24.1% in [12] (measured here: cisplatin combination, at 5 µM); -16.4% (inactive) in [13] (at 0.5 µM); -9.55% in test [13] (cisplatin combination, at 0.5 µM); -48% in test [13] (cisplatin combination, at 5 µM); -9.91% in [13] (measured here: BGB IC40 combination 0.05 uM, at 0.05 µM); -11.1% in test [13] (single agent, at 5 µM). The inhibition in test [14] (at 0.5 µM) is -11% (inactive); in test [14] (cisplatin combo, at 5 µM) it was 17.9%; in test [14] (measured here: BGB IC40 combination, at 0.05 µM), -6.4%; in test [14] (measured here: combination with cisplatin, at 0.5 µM), -1.6%; in test [14] (single agent, at 5 µM) it was -15.2%; in [15] (at 0.5 µM) it was -17.9% (inactive). In addition, the inhibition is -18.6% in [15] (setting [16]); -17.5% in test [15] (setting [17]); -2.38% in test [15] (single agent, at 0.05 µM); 22.5% in test [15] (single agent, at 5 µM).
In the case of `Cn1c(=O)c2[nH]c(C3CCCC3)nc2n(C)c1=O`, the fluorescence ratio (interference) in test [5] was 1 (inactive).
For the compound `COc1cc(S(C)=O)ccc1-c1nc2ncccc2[nH]1` (stereo not drawn), in test [6], the fluorescence slope change is 5% (inactive). For the same compound, the survival in test [7] is 5.5 (inactive).
Regarding `COC(=O)[C@H]1[C@H]2C[C@H]3c4[nH]c5ccccc5c4CCN3C[C@H]2CC[C@@H]1O`, in test [7], the survival was 5.58 (inactive). Further, the fluorescence ratio (interference) in test [5] was 1 (inactive).
For `Oc1cc(O)c2c(c1)O[C@H](c1ccc(O)c(O)c1)[C@@H](O)C2`, in test [6], the fluorescence slope change was 16.4% (inactive). Also, the survival in test [7] was 6.17 (inactive) and 8.75 (inactive). Besides, the fluorescence ratio (interference) in test [5] is 1 (inactive).
For the compound `NC1(C(=O)O)CC1`, the fluorescence ratio (interference) in [5] was 1 (inactive).
Turning to `NC(=O)CC[C@H](N)C(=O)O`, in test [5], the fluorescence ratio (interference) was 1 (inactive).
With `COc1cc2c(cc1OC)-c1cc3ccc(OC)c(OC)c3c[n+]1CC2`, the fluorescence slope change in test [6] was 29.3% (inactive). The survival in [7] is 1.83 (inactive).
For `NCCCCN=C(N)N`, in [6], the fluorescence slope change is 53.1% (active). Also, the fluorescence ratio (interference) in test [5] is 1 (inactive).
Consider `Cn1c(=O)[nH]c2ncn(C)c2c1=O`, for which, in test [5], the fluorescence ratio (interference) is 1 (inactive).
As to `CC(=O)Oc1ccccc1C(=O)Oc1ccccc1C(=O)O`, the survival in [7] was 16.8 (inactive).
Regarding `CN[C@H](CC(=O)O)C(=O)O`, in [5], the fluorescence ratio (interference) was 1 (inactive).
For the compound `CN1CCc2c(c3ccccc3n2Cc2ccccc2)C1`, the fluorescence slope change in test [6] is 70.9% (active). Also, the survival in test [7] was 3.25 (inactive).
As to `Cc1cc(C(C)(C)CC(C)(C)C)ccc1OCCOCC[N+](C)(C)Cc1ccccc1`, the fluorescence slope change in test [6] was 152% (active). The survival in [7] is 0.167 (inactive).
In the case of `CC1(C)S[C@@H]2[C@H](NC(=O)Cc3ccccc3)C(=O)N2[C@H]1C(=O)O`, in [7], the survival was 5.08 (inactive).
Consider `CN(C)CCOC(c1ccccc1)c1ccccc1` (tested in a mixture with another compound), for which the fluorescence slope change in [6] was 130% (active). For the same compound, the survival in test [7] was 24.5 (inactive).
On the same counts, the results for `CC(C(=O)O)c1ccc(N2Cc3ccccc3C2=O)cc1` (stereo not drawn) are 85.5% (active) and 4.83 (inactive).
On the same counts, the results for `CC(CN(C)C)CN1c2ccccc2Sc2ccccc21` (stereo not drawn) are 102% (active) and 1.08 (inactive).
Regarding `O=C1OC(=O)C2C3CCC(O3)C12` (stereo not drawn), the fluorescence ratio (interference) in [5] is 1 (inactive).
Still for that read-out and setting: to `O=C(O)c1cc2cc(F)ccc2[nH]1` belongs 1 (inactive); to `NCCCCN`, 0.9 (inactive).
On to `NC(N)=NCCCCN=C(N)N`, for which the fluorescence slope change in test [6] is 59.6% (active). In test [7], the survival is 5.58 (inactive). Besides, in test [5], the fluorescence ratio (interference) was 1 (inactive).
With `C=C1c2c(Cl)ccc(O)c2C(O)=C2C(=O)[C@]3(O)C(O)=C(C(N)=O)C(=O)[C@@H](N(C)C)[C@@H]3[C@@H](O)[C@H]12`, in test [7], the survival is 6.83 (inactive).
As to `NCCCS(=O)(=O)O`, the fluorescence ratio (interference) in [5] is 1 (inactive).
For the compound `COc1cc2cc3c4cc(OC)c(OC)cc4cc[n+]3c(C)c2cc1OC`, the survival in test [7] was 0.333 (inactive).
